Screening results: PubChem BioAssay, National Center for Advancing Translational Sciences (NCATS)
Compounds with a hit are over-represented: about 1.6% of the library has one in this group of screens.
gsp ag: agonists of gsp mutant (McCune-Albright syndrome); hit rate 0.13% among 340,000; gsp mutant cells, cAMP HTRF, 30 min; Potency, µM (top dose mostly 76.9 µM), for inactives: at the top dose activation (cAMP increase), actives largely listed as activators; active means well fitted activation curve with a large enough effect; cell line not stated here;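 further: phosphodiesterase inhibitor Ro 20-1724 added with compounds to block cAMP breakdown; potency means the concentration at half of the fitted maximal effect; nearly all actives have a fitted effect of over 60% in size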
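Cells in DMEM/10% FBS with G418 were pretreated with compounds in DMSO plus […] (300 uM stock) for 30 min at 37C. cAMP was measured by HTRF (cAMP-d2 plus anti-cAMP antibody-K) after 30 min at room temperature.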
pAkt inh: inhibitors of Akt phosphorylation; Neuro2A IGF-stimulated pAkt S473 HTRF, 20 min; stronger effect = lower value; activity change, % for hits at 50 µM; hit rate 0.32% among 360,000; AID 651550; in the data active means activity change below about -80%; further: on the % scale 0 is the no-effect control and ±100 the full control effect
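Neuro2A cells in DMEM with 0.5% FBS, overnight at 37 deg C, given compound at single 50 µM final, then IGF (6 nM final) for 20 min at 37 deg C. Lysed; phospho-Akt Ser473 by HTRF after 24 h, 665/615 ratio.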
GRP78 ERSR act: induces the endoplasmic reticulum stress response in human glioma cells | U87-MG GRP78 promoter luciferase reporter, 16 h | Potency, µM, for the others: top-dose activation, usual class: activators | hit rate 0.02% among 420,000 | AID 602332; active means well fitted activation curve with a large enough effect; further: potency means the concentration at half of the fitted maximal effect; series mostly up to about 76 µM; % of control where 0% means no effect; nearly all actives have a fitted effect of over 35% in size
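Stably transfected U87-MG human glioma cells carrying a GRP78-based luminescent sensor were seeded at 1000 cells/well, pin-dosed with compounds and incubated 16 h. Luciferase reagent was then added, and end-point luminescence was read after 10 min at room temperature.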
gsp antag: gsp mutant antagonism; gsp-mutant cells, cAMP HTRF, 30 min; Potency, µM (highest dose often 76.9 µM), inactives show at the top dose activity change, negative = inhibition, most hits filed as inhibitors; hit rate 0.4% among 340,000; AID 624288; calls by dose curve; cell line not stated here;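 further: intracellular cAMP measured with PDE inhibitor Ro 20-1724 present during compound exposure; potency means the concentration at half of the fitted maximal effect; on the % scale 0 is the no-effect control and ±100 the full control effect; nearly all actives have a fitted effect of over 65% in size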
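Cells, 2000/well, grown 16–24 h in DMEM 10% FBS with 0.5 mg/ml G418, then compounds plus […] (300 uM addition stock), 30 min at 37C. cAMP read by HTRF (cAMP-d2 and anti-cAMP antibody-K in lysis buffer) after 30 min RT.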
KCNH2 3.1 inh: inhibitors of human KCNH2 3.1 potassium channel isoform; U2OS KCNH2 3.1, thallium flux FluxOr; stronger effect = lower value; activity change, % (tested at about 1.8 µM); hit rate 0.95% among 340,000;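 active means maximum activity change below -70%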;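 further: thallium influx rate constant from kinetic fluorescence after stimulation buffer; on the % scale 0 is the no-effect control and ±100 the full control effect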
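We transduce U2OS cells with the mutant 3.1 virus, culture them overnight, load FluxOr with Red40 quencher for 45 min, then add stimulation buffer and read kinetically for 2 min to derive a normalized rate constant.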
hERG WT inh: inhibitors of human wildtype KCNH2 potassium channel; Q12809; U2OS, BacMam KCNH2, thallium flux FluxOr; stronger effect = lower value; activity change, % at 1.84 µM; hit rate 0.37% among 340,000; AID 720551;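 active means maximum activity change below -70%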; further: on the % scale 0 is the no-effect control and ±100 the full control effect
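U2OS cells were transduced with wild-type KCNH2 virus (2.03 x 10^8 / mL) for 4 h at room temperature, then cultured overnight at 37 C. Thallium flux was read with FluxOr dye. Rate constants were normalized to DMSO controls.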
The depositor's hits bear a star; i = inactive; ? = inconclusive; . = no result given; [ ] = dose if it differs, or a comment.

SMILES	gsp ag	pAkt inh	GRP78 ERSR act	gsp antag	KCNH2 3.1 inh	hERG WT inh
Clc1ccccc1CN1CCN(CCCc2ccccc2)CC1	-7%[15.4 µM]	i	-5%	16%	-78*	17
Cn1c(=S)[nH]c2c(c1=O)C(C)(C)Cc1ccccc1-2	92%[15.4 µM]	i	4%	-2%	5	10
O=C(C1CC1)N1c2ccccc2Sc2ccccc21	-13%	i	-3%	-17%	-83*	4
c1ccc(Nc2nc(-c3ccc4c(c3)OCO4)nc3ccccc23)cc1	.	.	-4%	.	.	.
CC(C)OCC(O)CN1CCNCC1 (stereo not given)	0%	-115%*	-1%	5%	-3	-17
Cc1cnc(SCC2CCCO2)nc1C1CCCN(C(=O)C2=NNC(=O)CC2)C1 (stereo not given)	.	.	-2%	.	.	.
O=C(Nn1cnnc1)c1ccc(Br)s1	5%	i	-4%	5%	-186*	-1
Cc1c(CN2CCC(n3nccc3NC(=O)C3CC3)CC2)[nH]c2ccccc12	-12%	i	1%	5%	-74*	-21
CC(C)/C=C1\CC/C(=C\c2ccc(N(C)C)cc2)C1=O	11%	i	4%	7%	-79*	-34
CCOC(=O)Cc1c(C)c2c(C)nn(-c3ccccc3)c2oc1=O	0%	-103%*	-2%	-11%	1	-1
Cc1cc(C)c2[nH]c(=O)c(CN(Cc3ccco3)C(=S)NCC3CCCO3)cc2c1 (stereo not given)	6%[15.4 µM]	i	-2%	5%	-7	-6
OCC1OC(OC2C(CO)OC(OC3C(CO)OC(O)C(O)C3O)C(O)C2O)C(O)C(O)C1O (stereo not given)	.	.	-4%	.	.	.
COc1cc2c(NC3CCN(C)CC3)nc(N3CCCN(C)CC3)nc2cc1OCCN(C)CCN(C)C	.	.	-4%	.	.	.
CCOC(=O)c1sc(NC(=O)CN(CC)CC)c(C(=O)OCC)c1C	2%	-81%*	1%	23%	8	-7
Cc1ccc(-c2nc3ccccc3o2)cc1NC(=O)COc1ccccc1C	.	.	4%	.	.	.
Cc1cnc(-n2ncc(C(=O)N(C)CC3COCCO3)c2C2CC2)nc1-c1cccs1 (stereo not given)	.	.	0%	.	.	.
CSc1nc2c([nH]1)c(=S)n(C)c(=O)n2C	?	i	1%	?	-6	-7
Cc1c(C(=O)NC2CCCCC2C)oc2ccccc12 (stereo not given)	?	i	1%	7.1µM*	-35	1
CCOC(=O)c1cc(NC(=O)CC(C)(C)CC(=O)O)ccc1N1CCCCC1	0%	i	2%	32µM*	-7	-3
COc1cc(=O)n2c(c1C(=O)NC(C)c1ccco1)CCN(C(=O)c1[nH]c(C)cc1C)CC2 (stereo not given)	.	.	-4%	.	.	.
O=[N+]([O-])c1ccc(CN2CCN(c3ccc4ccccc4n3)CC2)cc1	?	i	0%	2%	-99*	?
O=C(NCCCCc1ccccc1)C1CCCC1	-2%[15.4 µM]	i	2%	-1%	-2	-5
CC(O)(COc1ccccc1)c1ccc2c(c1)CN(Cc1cccn1-c1ccccn1)CCO2 (stereo not given)	.	.	-3%	.	.	.
O=C(Nc1ccc2c(c1)OCO2)C1CCCN(S(=O)(=O)c2cccs2)C1 (stereo not given)	11%	i	-4%	-6%[15.4 µM]	21	0
Cc1ccc(N2CCN(CC(O)COc3ccc([N+](=O)[O-])cc3)CC2)cc1 (stereo not given)	-8%	i	-4%	2%	-89*	-88*
CCOC(=O)C1CCCCN1C(=O)c1cnn(-c2nccc(-c3cc(C)sc3C)n2)c1C1CC1 (stereo not given)	.	.	1%	.	.	.
